Source: PubChem BioAssay
Marburg entry inh: inhibitors of Marburg virus binding or cell entry | 300,000 compounds, 1.8% hits | AID 540276 | Marburg virus pseudotyped entry inhibition, cell reporter | Potency, µM (doses to about 37.8 µM), for inactives: at the highest dose activity change, negative = inhibition, actives largely listed as inhibitors; calls by dose curve; tested in HEK293 cells; note: potency is the fitted concentration of half-maximal effect
FMDV antiviral: foot and mouth disease virus antiviral activity; FMDV antiviral cell-based qHTS; Potency, µM (titrated, usually from 57.9 µM), for inactives: top-dose activity change, negative = inhibition, most hits filed as inhibitors; 410,000 compounds, 1.2% hits; calls by dose curve; tested in HEK293T cells; note: read-out not given here; potency is the fitted concentration of half-maximal effect; nearly all actives have a fitted effect of over 45% in size
HCV inhibitor: inhibitors of hepatitis C virus infection. Huh7.5.1 HCVcc-Cre infection, luciferase reporter, 44 h. Potency, µM (series often up to 41.8 µM), inactives show top-dose activity change, negative = inhibition, usual class: inhibitors. 340,000 compounds, 3.4% hits; note: potency is the fitted concentration of half-maximal effect
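Luciferase read-out (15 sec integration) after a 15 min room-temperature substrate step quantifies HCVcc-Cre infection. Cells, 1,000 per well, had compound added 4 h post-plating, then virus at ~0.5 moi, and were cultured 44 h.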
HCMV antiviral: human cytomegalovirus inhibition. 410,000 compounds, 4.5% hits. activity change, negative = inhibition, % at 57.5 µM. HFF cells, HCMV-luciferase reporter, 72 h; active compounds read low; in the data active = activity change below about -60%; inconclusive = no clear call, values can overlap the other calls; inactive = above about -39%
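Steps: HFFs plated, 16 h 37C; compounds added; HCMV-luciferase added to MOI 1 PFU/cell; 72 h 37C; OneGlo reagent, 5 min room temperature; luminescence read, normalized to controls.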
Lassa entry inh: blocks Lassa virus binding to or entry into cells; 300,000 compounds, 1.2% hits; Lassa virus pseudotype entry inhibition, cell reporter; Potency, µM (doses to about 37.9 µM), without a hit: at the top dose activity change, negative = inhibition, hits mostly inhibitors; calls by dose curve; tested in HEK293 cells; note: potency is the fitted concentration of half-maximal effect; nearly all actives have a fitted effect of over 50% in size
FBPA Giardia inh: blocks Giardia fructose-bisphosphate aldolase activity; A8B2U2; purified Giardia FBPA; Potency, µM (titrated, usually from 59.6 µM), for the others: at the highest dose activity, negative = inhibition, most hits filed as inhibitors; 290,000 compounds, 0.71% hits; note: potency is the fitted concentration of half-maximal effect; nearly all actives have a fitted effect of over 55% in size
Target sequence (A8B2U2 whole entry, looked up): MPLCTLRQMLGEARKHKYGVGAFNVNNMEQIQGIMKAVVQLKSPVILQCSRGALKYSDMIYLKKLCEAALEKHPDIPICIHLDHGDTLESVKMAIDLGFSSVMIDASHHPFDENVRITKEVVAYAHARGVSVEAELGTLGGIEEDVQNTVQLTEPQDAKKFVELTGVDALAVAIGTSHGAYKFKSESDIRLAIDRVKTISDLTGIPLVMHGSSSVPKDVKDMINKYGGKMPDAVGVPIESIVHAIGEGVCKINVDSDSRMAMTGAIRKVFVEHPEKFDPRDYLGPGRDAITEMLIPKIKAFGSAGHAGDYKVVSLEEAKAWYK
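Giardia FBPA (40 nM reagent) was preincubated 10 min at RT with compound (up to 57.5 uM final), then substrate plus GAPDH/TPI/NAD/arsenate coupling system with diaphorase/resazurin was added; resorufin fluorescence (525/598 nm) was read after 20 min.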
* = called active by the depositor; u = inconclusive; x = not tested or not shown; [ ] = dose if it differs, or a comment. An excerpt weighted towards active compounds, which were near 8.3% of everything screened. Unless noted, calls come from the whole dose curve; as a rule, active = well fitted curve in the direction sought with a large enough effect; inconclusive = small, poorly fitted or top-dose-only effect, or another doubt; inactive = no such curve, though single readings can be large; an effect the other way counts as inactive or inconclusive. % is set by controls: 0 for no effect and ±100 for the full control effect.

SMILES	Marburg entry inh	FMDV antiviral	HCV inhibitor	HCMV antiviral	Lassa entry inh	FBPA Giardia inh
O=[N+]([O-])c1ccc(N2CCN(C(=S)NCc3ccc(Cl)cc3)CC2)cc1	x	u	11µM*	-90*	x	-4%
Cc1ccc(S(=O)(=O)CC(O)COc2ccc(C#N)cc2)cc1 (centres undefined)	-16%[46.1 µM]	-8%	12%	-70*	-2%	1%
O=C1OC(/C(=C\Nc2cc(Cl)ccc2O)[N+](=O)[O-])c2ccccc21 (centres undefined)	u	-27%	-25%	-77*	19%	-2%
CC(C)(C)C1CCC2(CC1)CC(=O)c1ccccc1O2 (centres undefined)	x	-7%	9%	-61*	x	4%
O=C(CSc1nnc(NC(=O)c2ccccc2)s1)NCC1CCCO1 (centres undefined)	-14%	-16%	4%	33	-19%	3%
CCS(=O)(=O)N1CCC2(CC1)OC(=O)C(C)=C2C(=O)NCc1ccccc1C	x	28%	x	17	u	x
CN(C)c1ccc(/C=C2/C(=O)Nc3ccccc32)cc1	2µM*	-14%	x	x	x	-15%
O=C(Nc1ccccc1)Nc1ccc(Cl)c(S(=O)(=O)N2CCOCC2)c1	u	u	u	-62*	-21%[46.1 µM]	-3%
CCOC(=O)c1c(NC(=O)COC(=O)c2nc(Cl)ccc2Cl)sc2c1CCC2	-12%	-9%	-2%	-61*	13%	-7%
CCOC(=O)/C=c1\s/c(=C\c2c(OCC)ccc3ccccc23)c(=O)n1CC(=O)NCC1CCCO1 (centres undefined)	u	-23%	3.5µM*	26	u	4%
Cn1c(C(=O)N2CCCC2)cc2c(=O)n(C)c3ccccc3c21	x	-2%	10%	-7	x	-11%
CCc1ccc(-n2nc3ccc(NC(=O)COc4ccc(OC)cc4)cc3n2)cc1	u	31%	x	51	u	x
O=C(Nc1ccccc1C(=O)OCc1cc(=O)n2c3c(sc2n1)CCCC3)c1ccc(F)cc1	x	-15%	x	-17	0%[46.1 µM]	x
COc1cc(-c2cnc3ccccc3c2)cc2c1OCCN(C(=O)CCn1nc(C)cc1C)C2	x	-10%	x	x	x	x
Cc1ccc(NC(=O)c2cccc(Oc3ccc([N+](=O)[O-])cc3)c2)c(C(=O)O)c1	x	-2%	13%	49	x	-20%
Cc1cc(C(=O)CSc2nnnn2C)c(C)n1CCc1ccc(Cl)cc1	-3%[46.1 µM]	-20%	-9%	38	-14%	-6%
CCOC(=O)c1c(NC(=O)CSc2cn(CCNC(=O)c3ccccc3OC)c3ccccc23)sc2c1CCCC2	u	-28%	x	-22	-2%[46.1 µM]	x
C[C@H]1Cc2c(-c3ccccc3)nc3c(c2CO1)CN(C(=O)NCc1ccco1)CC3	9%[14.2 µM]	x	x	x	x	8%[12.9 µM]
Cc1ccc2cc(CCNC(=O)c3cccc([N+](=O)[O-])c3)c(=O)[nH]c2c1C	3%	22µM*	23%	-38	1%	18%
Cc1ccc(C)c(NC(=O)Cn2c(=O)n(CCC(=O)NCc3ccc4c(c3)OCO4)c(=O)c3ccccc32)c1	-7%[46.1 µM]	13%	x	-2	-2%[46.1 µM]	x
CCOc1ccc(Nc2nn(-c3ccc(OC(F)(F)F)cc3)nc2C(C)=O)cc1	10%[46.1 µM]	-10%	x	18	15%[46.1 µM]	x
Cc1nc(SCc2ccc(C(=O)O)cc2)nc2c1CCCC2	u	u	20%	-61*	-28%[46.1 µM]	-9%
Cc1cc2c(c(-c3cnccn3)c1)OC(CNC(=O)c1cc(C(C)C)[nH]n1)C2 (centres undefined)	x	-10%	x	x	x	x
CCn1cc(/C=N/NC(=O)c2ccc(C#N)cc2F)c2ccccc21	9%	-3%	x	-17	-25%[14.3 µM]	16µM*
CCCCC1OC23CCCCC2C(C#N)(C(=N)O3)C1(C#N)C#N (centres undefined)	7%	25µM*	14%	43	-16%	-26%
CC1Cc2cc(S(=O)(=O)N3CCC(C(=O)Nc4ccccn4)CC3)ccc2N1C(=O)C1CCC1 (centres undefined)	u	u	7.9µM*	-73*	u	14%
CC(C)C[C@H](NC(=O)CNC(=O)[C@H](CCC(N)=O)NC(=O)[C@H](Cc1ccc(O)cc1)NC(=O)[C@@H](NC(=O)[C@H](Cc1ccc(O)cc1)NC(=O)CNC(=O)[C@@H](N)CCCN=C(N)N)C(C)C)C(=O)O	x	x	x	x	x	5%
CCN(CC)CCn1c2c(c(SCC(=O)Nc3ccc(C)c(F)c3)nc1=O)CCC2	16%	-23%	-29%[8.37 µM]	-99*	-19%	x
